# Only some compounds are listed: those with a hit (about 1.5% of all), similar ones and a draw of the others.
# TcdB GH inh – TcdB glycohydrolase inhibition; TcdB glycohydrolase enzymatic assay, plate reader; inhibition, % at 9.99 µM; 350,000 compounds, 0.24% hits; AID 652162; in the data active = inhibition above about 10%
# PrPC TRFRET – inhibitors of human cell surface prion protein PrPC. P04156. TR-FRET read-out. inhibition, % at 13.8 µM. AID 720596. 370,000 compounds, 0.43% hits; in the data active = inhibition above about 24%
# Vc quorum ag – induces V. cholerae light production without autoinducers; AID 588436; 350,000 compounds, 0.16% hits; V. cholerae BH1578 lux reporter, luminescence, 6 h; activation, % at 18.7 µM; in the data active = activation mostly above about 9.7%, no sharp cut-off
# CCHFV vOTU inh – blocks the CCHF virus ovarian tumor domain protease. CCHFV vOTU protease, Pep-AMC fluorescence. inhibition, % at 11.5 µM. 370,000 compounds, 0.55% hits. AID 651958; in the data active = inhibition above about 30%
# PriA SSB inh – K. pneumoniae PriA-SSBct interaction inhibition; AlphaScreen SSBct-PriA binding, biotinylated peptide; inhibition, % at 33 µM; 430,000 compounds, 0.6% hits; AID 1272365; in the data active = inhibition mostly above about 37%, no sharp cut-off; inactive = mostly below about 20%
# DUSP3 inh – inhibitors of human VHR1 phosphatase (DUSP3). P51452. recombinant VHR phosphatase, pNPP absorbance. inhibition, % at 13.3 µM. 290,000 compounds, 0.52% hits. AID 1654; in the data active = inhibition above about 50%
# PrPC confirm – cell surface PrPC inhibition, TR-FRET confirmation; shares compounds with PrPC TRFRET; cell surface PrPC level; inhibition, % at 13.8 µM; 1,500 compounds, 65% hits; in the data active = inhibition above about 25%
# LD9 tox – kills or reduces viability of LD9 cells in PrPc counter-screen | inhibition, % at 13.8 µM | shares compounds with PrPC TRFRET | AID 743201 | 1,500 compounds, 29% hits | LD9 cells cytotoxicity, luminescence viability; in the data active = inhibition above about 9.5%
# Hits are given with their value; – = inactive; · = no result given.
SMILES,TcdB GH inh,PrPC TRFRET,Vc quorum ag,CCHFV vOTU inh,PriA SSB inh,DUSP3 inh,PrPC confirm,LD9 tox
COc1ccc(-c2cc(CC(=O)Nc3nccs3)no2)cc1OC,·,·,·,·,–,·,·,·
Cc1ccc(Nc2c(-c3ccccn3)nc3cccc(C)n23)cc1,–,30,–,–,–,–,–,40
CCOC(=O)CSc1ccc2ccccc2n1,–,28.4,–,–,–,–,60.8,–
Cc1nc2n(c(=O)c1C)[C@@H](CC(=O)N1CCC(c3nnc(-c4ccco4)s3)CC1)CS2,·,·,·,·,–,·,·,·
COc1ccccc1C(=O)NC(=S)/C=C1/N(C)c2ccccc2C1(C)C,–,28.7,–,–,–,–,48.7,11.0
COc1ccc(NC(=O)c2cccc(-c3ccc(O)cc3)c2)cn1,–,33.3,–,–,–,–,–,–
Cc1c(C(=O)NC2CCCC2)nnn1-c1ccc(C(C)C)cc1,·,·,·,·,–,·,·,·
Cc1nc(N2CCN(C(=O)C3CCC3)CC2)cc(C(F)(F)F)n1,·,·,·,·,–,·,·,·
Cc1ccc(-c2ccc3nnc(CCC(=O)NCCc4ccccn4)n3n2)cc1,·,·,·,·,–,·,·,·
CC(=O)/C(=N\Nc1ccccc1)Sc1cccc2cccnc12,·,–,–,–,·,–,·,·
O=C(NCCc1cn2ccccc2n1)c1cc(COc2ccc3ncccc3c2)on1,–,25.1,–,–,–,–,40.5,48.7
COc1ccc(N2CCN(C(=O)c3ccc(S(=O)(=O)N4CCCC4)cc3)CC2)cc1,–,–,–,–,–,–,·,·
O=c1[nH]c(=O)n(Cc2ccco2)c2c1C(C(F)(F)F)(C(F)(F)F)N=C(CCc1ccccc1)N2,·,56.5,–,–,–,–,72.1,–
O=C(NC1CCCCC1)N(Cc1cnc2ccccn12)c1ccccc1,·,·,·,·,–,·,·,·
NS(=O)(=O)c1cccc(NC(=O)CSc2ncnc3ccccc23)c1,–,37.1,–,–,–,–,36.0,–
Cc1c(OCC(N)=O)ccc2c(-c3ccccc3)cc(=O)oc12,–,26.6,–,–,–,–,–,–
CCCOc1ccc(/C(O)=C2\C(=O)C(=O)N(c3ccccn3)C2c2ccccc2F)cc1C (centres undefined),–,44.5,–,–,·,–,89.4,–
COc1cc(C(C)=O)ccc1OC(=O)c1cc2cccc(OC)c2oc1=O,–,–,–,–,–,–,·,·
O=S(=O)(Nc1ccccc1)c1ccc(-c2cnc(C3CC3)o2)cc1,–,–,–,–,–,–,·,·
COc1ccc(C(C(=O)NC2CCCCC2)N(C(=O)c2ccco2)c2ccccc2C(C)=O)cc1 (centres undefined),–,–,–,–,–,–,·,·
CCOC(=O)C1CCN(c2ccc([N+](=O)[O-])c(C(C)=O)c2)CC1,–,–,–,–,–,–,·,·
Cn1nc(C(F)(F)F)c(/C=N/OC(=O)c2ccccc2Cl)c1SCc1ccccc1Cl,·,70,–,–,·,–,82,–
CC1C(=O)NCCN1C(=O)CCCSc1ccccc1 (centres undefined),·,·,·,·,–,·,·,·
COc1cc(NC(=O)C2CCN(S(=O)(=O)c3ccc(Cl)cc3)CC2)ccc1-n1cnnn1,·,27,–,–,–,–,–,15
CC(=O)COc1ccc2c(-c3ccccc3)cc(=O)oc2c1C,–,–,–,–,–,–,·,·
SMILES,TcdB GH inh,PrPC TRFRET,Vc quorum ag,CCHFV vOTU inh,PriA SSB inh,DUSP3 inh,PrPC confirm,LD9 tox
O=[N+]([O-])c1cccc(-c2nc(=S)c3c([nH]2)CCCC3)c1,·,·,·,·,–,·,·,·
Brc1ccc(-c2ccc(CNCc3ccccn3)o2)cc1,–,30,–,–,–,–,49,–
Nc1c(C(=O)Nc2ccc3c(c2)OCCO3)nnn1Cc1cccc(Br)c1,–,28.6,–,–,–,·,–,–
COc1cc(NC(=S)Nc2cccc(Cl)c2Cl)c(OC)cc1Cl,–,–,·,–,–,–,·,·
Cc1cc(C(=O)CSc2nc3ccccc3[nH]2)c(C)n1CC1CCCO1 (centres undefined),·,44.2,–,–,–,–,34.2,37.7
O=C(O)c1cn[nH]c1S(=O)(=O)N1CCSCC1,·,·,·,·,–,·,·,·
CNCc1nc(-c2ccccn2)no1,·,·,·,·,–,·,·,·
NS(=O)(=O)c1ccc(NC(=O)CSC2CC(=O)N(c3ccc(Br)cc3)C2=O)cc1 (centres undefined),·,·,·,·,–,·,·,·
CN1CCc2cc(C(CNC(=O)Nc3ccc(F)cc3)N3CCCC3)ccc21 (centres undefined),·,·,·,·,–,·,·,·
CN1OC(Cn2cc(C#N)c(=O)n(C)c2=O)CC1c1ccccc1 (centres undefined),–,25.2,–,–,–,–,–,–
Brc1ccc(Oc2ccc(Br)cc2Br)c(Br)c1,–,–,–,–,–,·,·,·
CCOC(=O)c1sc(C)c2c1NC(C)(c1cccs1)NC2=O (centres undefined),·,36,–,–,–,–,34,–
COc1ccc(/C=C/c2ccc3c(Br)ccc(O)c3n2)cc1,–,–,–,–,–,·,·,·
O=C(O)c1cc(-c2ccc(Br)s2)nc2ccccc12,–,33,–,–,–,–,53,–
O=C(O)CCSc1ccc2ccccc2n1,–,82.3,–,–,–,–,88.7,–
Cc1nc(SCCC(=O)O)c2ccccc2n1,–,102.8,–,–,–,–,118.9,–
COc1ccc(CC(=O)Nc2ccc(C)c(N3CCCCC3=O)c2)cc1OC,·,·,·,·,–,·,·,·
C/C(=C\c1ccc(N)cc1)c1nc2ccccc2[nH]1,–,–,–,–,–,–,·,·
CC(C)Nc1ncnc2ccc(Br)cc12,–,25.1,–,–,–,–,33.6,–
Cc1ccc(C)c(Nc2ccc(C(=O)NCCc3ccccc3)cn2)c1,–,26.9,–,–,–,–,–,–
COC(=O)C12OCC34C(CC5C(C)=C(O)C(=O)CC5(C)C3C(O)C1O)OC(=O)C(OC(=O)/C=C(\C)C(C)C)C24 (centres undefined),–,100.5,–,–,–,·,100.0,46.9
COc1ccc([C@@]23Oc4cc(OC)cc(OC)c4[C@]2(O)[C@H](O)[C@H](C(=O)N(C)C)[C@H]3c2ccccc2)cc1,–,98.0,–,–,–,·,98.8,28.8
CC1(C)NC(=O)N(CC(O)COc2ccc(-c3ccc(C#N)cc3)cc2)C1=O (centres undefined),–,30,–,–,–,–,–,–
COc1cc(NS(=O)(=O)c2ccc(NC(=O)CSc3nc4sc5c(c4c(=O)n3C)CCCC5)cc2)nc(OC)n1,·,·,·,·,–,·,·,·
COC(=O)c1c(-c2cccs2)csc1NC(=O)c1cc(OC)c(OC)c(OC)c1,·,·,·,·,–,·,·,·
Cc1ccc(S(=O)(=O)c2ncccc2[N+](=O)[O-])cc1,–,71,–,–,–,–,55,98
CCS(=O)(=O)N1CCCc2cc(NC(=O)c3cn(C)nn3)ccc21,·,·,·,·,–,·,·,·
CCOC(=O)N1CCN(C(=O)/C(=C/c2ccc(OC)c(OC)c2)NC(=O)c2ccccc2)CC1,–,28.9,–,–,–,–,–,–
